CHO-K1 Ca PAM: nonselective calcium activators in parental CHO-K1 cells, primary screen, counter-screen for M1 PAM project, cell-based, Fluo-8 calcium fluorescence, full deck, 1536-well | ATP EC20; 0% at ATP EC20, 100% at ATP max | activation, % at 3 µM | 0.02% of 360,000 active | AID 602247, 2012;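 active = activation above the run cutoff, the mean activation of all test compounds plus 3 SD, cut at about 40% in these data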;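 also: peak over basal fluorescence ratio in a 140 s read after ATP addition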
CHRM4 antagonist: human M4 muscarinic receptor antagonists, primary screen, CHO cells, Fluo-8 calcium fluorescence. inhibition, % at 3 µM. CHO-hM4 cells, ACh EC80. 0.73% of 360,000 active;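 active = inhibition above its plate's cutoff, the mean inhibition of sample wells plus 3 SD, cut at about 27% in these data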;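 also: 0% = acetylcholine EC80 with DMSO and 100% = DMSO without agonist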
Target sequence (P08173 whole entry, looked up): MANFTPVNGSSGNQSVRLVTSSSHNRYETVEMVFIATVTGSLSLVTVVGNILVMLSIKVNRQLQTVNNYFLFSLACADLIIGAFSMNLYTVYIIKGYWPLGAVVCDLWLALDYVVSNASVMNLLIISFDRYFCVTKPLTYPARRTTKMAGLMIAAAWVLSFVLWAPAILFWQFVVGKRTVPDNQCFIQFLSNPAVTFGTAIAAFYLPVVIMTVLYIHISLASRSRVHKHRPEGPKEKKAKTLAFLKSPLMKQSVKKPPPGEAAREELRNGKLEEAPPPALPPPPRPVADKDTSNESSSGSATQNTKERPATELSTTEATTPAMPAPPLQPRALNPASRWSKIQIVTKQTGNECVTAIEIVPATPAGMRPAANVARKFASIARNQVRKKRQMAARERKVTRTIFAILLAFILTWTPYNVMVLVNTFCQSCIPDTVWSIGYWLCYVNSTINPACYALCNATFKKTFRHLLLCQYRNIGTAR
M1 ag parental: counter-screen for M1 agonists: effect in parental CHO-K1 cells; Fluo-8 calcium fluorescence; scaled to maximal ATP response, vehicle zero; activation, % at 3 µM; 0.48% of 360,000 active; in the data active = activation above about 15%;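 also: untransfected CHO-K1 host cells lacking M1 receptor as counterscreen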
M4 ag: human M4 muscarinic receptor agonists, primary screen, CHO-K1 cells, Fluo-8 calcium fluorescence; AID 624127, 2012; CHO-K1 hM4/Gqi5; vehicle 0%, full acetylcholine response 100%; Muscarinic acetylcholine receptor M4 (Homo sapiens), P08173; 0.14% of 360,000 active; activation, % at 3 µM;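 active = activation above the run mean over all test wells plus 3 SD, cut at about 32% in these data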;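 also: peak over basal fluorescence ratio per well then scaled between controls; 0% = DMSO wells and 100% = acetylcholine at EC100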
M4 PAM: human M4 muscarinic receptor positive allosteric modulators, primary screen, CHO-K1 cells, Fluo-8 calcium fluorescence; CHO-K1 hM4/Gqi5, ACh EC20; 0% = ACh EC20, 100% = maximal ACh; 0.4% of 360,000 active; activation, % at 3 µM;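 active = activation above its plate's cutoff, the mean activation of sample wells plus 3 SD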
CHO-K1 Ca antag: counter-screen for M1 antagonists: effect in parental CHO-K1 cells; ATP-induced calcium, Fluo-8 fluorescence; inhibition, % at 3 µM; 0.6% of 360,000 active; AID 602250;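 active = inhibition above a per-plate cutoff, the plate's mean sample inhibition plus 3 SD, cut at about 24% in these data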;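 also: 0% = DMSO plus EC80 ATP and 100% = DMSO alone without ATP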
An asterisk follows results filed as active; x = no result given. This is a sample that favours compounds with a hit; in the whole collection about 2% have one here.

SMILES	CHO-K1 Ca PAM	CHRM4 antagonist	M1 ag parental	M4 ag	M4 PAM	CHO-K1 Ca antag
Cc1ccc(NC(=O)c2ccc3c(c2)S(=O)(=O)c2ccccc2C3=O)cc1S(=O)(=O)N1CCOCC1	-1	10	0	1	-7	-12
CCOc1ccccc1NC(=O)C(OC(=O)c1cnc(C)cn1)c1ccccc1 (centres undefined)	46*	-22	0	-1	14	-12
CCOC(=O)Cc1csc(NC(=O)CSc2nccn2C)n1	-22	-4	1	1	11	-8
O=c1oc2c3c4c(cc2c(C(F)(F)F)c1CCN1CCOCC1)CCCN4CCC3	12	29*	26*	25	-10	4
COc1ccc(C[C@@H]2CN3C(=NC[C@@H]3Cc3ccc(O)cc3)N2C[C@H](C)NC(=O)CCC2CCCCC2)cc1	8	28*	0	-1	-13	-6
CCN1C(=O)[C@@H]2[C@@H](c3ccc(-c4cccc(Cl)c4)c(OC)c3)N3CCCC[C@@]3(C(=O)OC)[C@@H]2C1=O	4	7	0	-1	-9	-7
Cc1ccc(OC(=O)CCS(=O)(=O)c2ccc(C)cc2)cc1	2	-1	0	1	18*	-9
COc1ccc([N+](=O)[O-])cc1NC(=O)C(C)c1ccccc1 (centres undefined)	19	7	0	-1	-3	-17
COC(=O)CNC(=O)c1ccccc1C	-7	3	0	0	-3	26*
CC1=C(C(N)=O)C(c2ccc(Cl)c(Cl)c2)n2ncnc2N1 (centres undefined)	3	-8	0	0	3	-7
Cc1ccc(OCC(=O)Nc2cccc(S(=O)(=O)N3CCCCCC3)c2)cc1C	-11	2	2	10	-4	14
COc1ccccc1Nc1ncnc2ccc(C)cc12	0	5	0	0	0	-1
O=C(NCC1CCN(Cc2cccc(Cl)c2)CC1)C1CCCN(c2ncnc3c2nc2n3CCCCC2)C1 (centres undefined)	6	36*	5	8	-12	-12
CCc1ccc(NC(=O)CSc2nc3ccccc3c(=O)n2CCCC(=O)N2CCCC2)cc1	-4	1	0	0	13	25*
COc1ccc(CC(=O)Nc2nc(C)cs2)cc1	-6	6	16*	1	-1	7
O=C1NCC(COCC2CC=CCC2)O1 (centres undefined)	2	17	0	2	28*	1
CCCCn1cc(C(=O)c2cc(Br)ccc2O)cc(C#N)c1=O	2	15	8	9	2	24*
CCOc1ccc(CN(C)CC(=O)Nc2ccc(N3CCOCC3)cc2)cc1OC	17	0	16*	0	1	1
COC(=O)CSc1nc(-c2ccccc2)nc2ccc(F)cc12	-6	-2	1	1	9	-7
Cc1ccc(S(=O)(=O)Nc2ccc3c(c2)C(=O)N([C@@H](C)CO)C[C@@H](C)[C@@H](CN(C)S(=O)(=O)c2ccccc2)OCCCC[C@H](C)O3)cc1	-15	3	0	0	-5	24*
CCC(C)(C)NC(=O)C(c1ccc(C)cc1)N(CCN1CCOCC1)C(=O)CNC(=O)c1cccs1 (centres undefined)	-9	-10	0	2	9	8
Cc1ccc(-n2c(SCC(N)=O)nnc2-c2ccc(S(=O)(=O)N3CCCCC3)cc2)c(C)c1	0	99*	2	12	-36	16
COc1ccc(C(=O)/C=C2/C(=O)Nc3ccccc32)c(OC)c1	-10	29*	7	9	-15	-4
C=CCN(CC=C)C(=O)CN1C(=O)NC(c2ccccc2)(c2ccccc2)C1=O	11	-37	4	3	18*	-19
O=C(O)CCN1C(=O)C2CCCCC2C1=O (centres undefined)	6	-16	0	1	19*	-3
SMILES	CHO-K1 Ca PAM	CHRM4 antagonist	M1 ag parental	M4 ag	M4 PAM	CHO-K1 Ca antag
CCn1cc(S(=O)(=O)CC(=O)Nc2ccc(C)cc2)c2ccccc21	-8	1	0	1	-9	27*
CCOC(=O)Cc1csc(SCC(=O)Nc2cc(Cl)ccc2Oc2ccccc2)n1	1	45*	7	8	-10	29*
CC1CCN(C(=O)c2ccc(S(=O)(=O)NCc3ccco3)cc2)CC1	10	-24	2	6	13	-10
O=C(NNC(=O)C1CC(=O)N(c2ccc3c(c2)OCCO3)C1)c1ccc(F)cc1 (centres undefined)	-36	-1	0	1	9	27*
CC(=O)c1ccc(OCCCC(=O)OCC(=O)N2CCN(S(=O)(=O)c3ccc(C)cc3C)CC2)cc1	-3	5	18*	23	-9	14
COc1cccc2c1OCC(C(=O)Nc1nccs1)=C2	19	-7	4	5	2	-14
CCOC(=O)Cc1csc(N/N=C\c2ccccc2OC)n1	-6	-3	1	4	0	4
CC(C)(C)c1cn(-c2ccccc2)c(=S)[nH]1	-5	10	0	0	4	8
OCCC1CN(Cc2ccncc2)CCN1C1CCCC1 (centres undefined)	4	-2	0	0	-5	-7
CC[n+]1c(/C=C/c2ccc(N(C)C)cc2)ccc2ccccc21	-4	8	0	1	11	13
Cc1ccc(-c2cc(C(F)F)n3ncc(C(=O)N4CCCCC4c4cccnc4)c3n2)cc1 (centres undefined)	-13	-23	0	0	9	-6
N/C(Cc1ccc(Cl)cc1)=N\OC(=O)c1ccccc1	19	-4	1	1	-3	-7
O=C(NCC(=O)N1CCN(c2ccc(C(F)(F)F)cn2)CC1)c1ccc(Br)o1	-17	5	5	9	0	2
O=C(Nc1ccc(Cl)cc1)Nc1ccccc1NS(=O)(=O)c1cccs1	-2	19	16*	23	-19	34*
CSCCC(NC(=O)COc1ccccc1)C(=O)N1CCCC(C(F)(F)F)C1 (centres undefined)	20	-5	0	2	1	4
CCN1CCCC(Sc2nc3c([nH]2)c(=S)n(C)c(=O)n3C)C1 (centres undefined)	5	5	16*	2	-7	4
COc1cc(C(O)c2nc(-c3ccccc3OC)cs2)ccc1F (centres undefined)	23	-15	2	4	2	-11
O=C1C=CC2(C=C1)O[C@H](Cc1ccccc1)[C@@H](Cc1ccccc1)O2	-1	62*	0	2	-7	11
CCOc1ccccc1C1C(C(N)=O)=C(C)Nc2nc(CCCO)nn21 (centres undefined)	-9	-16	0	0	10	27*
Cc1ccc(C(=O)/C=C/NCc2ccc(F)cc2)cc1	-6	-12	0	2	5	25*

From PubChem
